ALDH1A1 block: inhibitors of human aldehyde dehydrogenase 1A1; P00352; Purified ALDH1A1, NADH fluorescence, propionaldehyde substrate; Potency, µM (titrated, usually from 75.3 µM), usual class: inhibitors; actives 7.3% (n = 220,000); AID 1030
Target sequence (P00352 whole entry, looked up): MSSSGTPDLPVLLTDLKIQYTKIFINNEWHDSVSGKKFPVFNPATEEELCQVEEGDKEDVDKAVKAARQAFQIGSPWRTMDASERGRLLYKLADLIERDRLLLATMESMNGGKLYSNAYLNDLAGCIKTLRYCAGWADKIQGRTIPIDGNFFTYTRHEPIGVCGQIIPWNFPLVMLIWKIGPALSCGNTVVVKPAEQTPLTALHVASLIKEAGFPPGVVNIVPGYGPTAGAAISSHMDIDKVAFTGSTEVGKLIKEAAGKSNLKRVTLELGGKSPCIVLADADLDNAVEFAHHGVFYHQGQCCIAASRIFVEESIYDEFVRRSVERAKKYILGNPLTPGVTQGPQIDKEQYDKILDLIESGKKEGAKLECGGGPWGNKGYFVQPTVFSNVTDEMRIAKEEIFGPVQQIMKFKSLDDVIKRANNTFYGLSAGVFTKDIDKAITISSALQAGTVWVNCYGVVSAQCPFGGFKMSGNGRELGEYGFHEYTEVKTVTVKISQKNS
PNC inhibitor: inhibitors of perinucleolar compartment assembly | PC3M PTB-GFP, PNC prevalence imaging, 16 h; active compounds read low | activity change (PNC), negative = inhibition, % at 10 µM | actives 3.1% (n = 140,000) | AID 2417;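 active = readout at or below -70, meaning at least 70% loss of cells showing the perinucleolar compartment, a nuclear body marking cancer cells; inconclusive = readout between -30 and a set limit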
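Compounds are pinned in duplicate onto adhered PC3M cells stably expressing GFP-tagged PTB and incubated 16 h at 37 C. Cells are then fixed, nuclei stained with Hoechst, and PNC-positive cells counted.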
JMJD2E inh: JMJD2E (human) inhibition. B2RXH2. JMJD2E catalytic domain, FDH-coupled NADH fluorescence (FDH is formaldehyde dehydrogenase). Potency, µM (series often up to 57.1 µM), actives largely listed as inhibitors. actives 1.6% (n = 230,000); also: nearly all actives have a fitted effect of over 50% in size
HPGD inh: blocks human HPGD enzyme activity. P15428. actives 4.3% (n = 150,000). Potency, µM, actives largely listed as inhibitors. purified HPGD, NADH fluorescence kinetic, PGE2 substrate
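20 nM HPGD preincubated 15 min at room temperature with compound in 50 mM Tris-HCl pH 8, 0.01% Tween 20. Started with 1 mM NAD+ and 30 uM prostaglandin E2; NADH fluorescence (360/450 nm) read 5 times over 30-s intervals, last minus first.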
Each line names hits and unclear results; the compound was inactive in the other large screens. Sampled rows, rich in hits. Any-hit rate of the full collection: about 11%. Unless noted, calls follow the shape of the dose curve; as a rule, active = well fitted inhibition curve with a large enough effect (not every such curve was filed as active); inconclusive = small, poorly fitted or top-dose-only effect, or another doubt; inactive = no such curve, though single readings can be large or run the other way.

CC(C)OCCCn1c(SCC(=O)N2CCc3ccccc32)nc2ccccc2c1=O	none
CCC1(CC)Cc2ccccc2C(Nc2c(C)n(C)n(-c3ccccc3)c2=O)=N1	none
Cc1cc(C)cc(C(=O)N2CC(=O)Nc3ccccc32)c1	ALDH1A1 block inconclusive, PNC inhibitor -80
COCCCN(CCC#N)C(=O)c1c(-c2c(Cl)cccc2Cl)noc1C	none (no result: PNC inhibitor, HPGD inh)
COc1ccc(NC(=O)c2ccc3c(=O)n(Cc4ccco4)c(=S)[nH]c3c2)c(OC)c1	ALDH1A1 block 0.89µM
Cn1c(=O)c2c(O)c(Cc3ccccc3)c(=O)[nH]c2n(C)c1=O	ALDH1A1 block 14.1µM, PNC inhibitor inconclusive
Cc1sc(NC(=O)c2ccccc2)c(C(c2ccccn2)N2CCN(CCO)CC2)c1C (centres undefined)	none
Cc1nn(-c2ccccn2)c2c1C(=O)CC(C)(C)C2Br (centres undefined)	none (no result: ALDH1A1 block, PNC inhibitor, HPGD inh)
CCCc1nc2c(sc3nc4c(cc32)COC(C)(C)C4)c(=O)n1CCN(C)C	ALDH1A1 block inconclusive (no result: PNC inhibitor, HPGD inh)
CN(C)c1ccnc2sc3c(SCc4ccc(Cl)cc4)ncnc3c12	HPGD inh 15.8µM
CCCN1C=CC(=C2C(=O)c3ccccc3C2=O)C=C1	ALDH1A1 block 14µM
Cc1ccc(NC(=O)C(=O)NCc2ccccn2)cc1	none (no result: PNC inhibitor, HPGD inh)
O=C(Cn1nc2ccccc2n1)N/N=C/c1cc(Cl)cc([N+](=O)[O-])c1O	ALDH1A1 block 14µM, JMJD2E inh inconclusive (no result: PNC inhibitor, HPGD inh)
CC1=C(C(=O)Nc2ccccc2)C(c2sccc2C)n2nnnc2N1 (centres undefined)	ALDH1A1 block 0.355µM
CC(=O)c1c(C)c(C)c2n1CCn1c(C)ccc1-2	JMJD2E inh 22.4µM (no result: ALDH1A1 block, PNC inhibitor, HPGD inh)
COc1ccc(OCCC(=O)OCC(=O)NCCC2=CCCCC2)cc1	ALDH1A1 block 13µM (no result: PNC inhibitor, HPGD inh)
Cc1cc(N2CCN(c3ccccc3)CC2)n2ncnc2n1	none (no result: PNC inhibitor, HPGD inh)
Cc1ccc(C(=O)Nc2ccc(N3CCCC3)cc2)c(C)c1	ALDH1A1 block inconclusive, JMJD2E inh 25µM (no result: PNC inhibitor, HPGD inh)
O=C1c2cccc([N+](=O)[O-])c2C(=O)N1CCO	none (no result: PNC inhibitor, HPGD inh)
CC(C)NCCCCOc1ccc(Br)cc1Cl	none (no result: PNC inhibitor, HPGD inh)
Cn1c(=O)c2c(ncn2CC(=O)N/N=C/C=C/c2ccccc2[N+](=O)[O-])n(C)c1=O	none (no result: ALDH1A1 block, PNC inhibitor, HPGD inh)
CC(C)(C)c1ccc(O)c(N)c1	ALDH1A1 block inconclusive
Cc1n[nH]c(=S)n1/N=C/c1ccccc1OCc1ccc(Cl)cc1	PNC inhibitor inconclusive, HPGD inh 10µM
O=C(O)CCN1C(=O)C2C3CC(C2C1=O)C1C(c2ccccc2)c2sc(=O)n(-c4ccccc4)c2SC31 (centres undefined)	ALDH1A1 block inconclusive (no result: PNC inhibitor, HPGD inh)
COc1ccc(N/N=C/c2c(C(=O)O)ccc3ccccc23)cc1	JMJD2E inh 25µM (no result: ALDH1A1 block, PNC inhibitor, HPGD inh)
CCCCN1C(C)=CC(=C2C(=O)c3ccccc3C2=O)C=C1C	ALDH1A1 block 14µM (no result: PNC inhibitor, HPGD inh)
CCCCN1C(=O)/C(=C2\SC(N3CCCCC3)=NC2=O)c2ccccc21	ALDH1A1 block 10µM, HPGD inh 22µM
Nc1cc(F)ccc1N1CCCCCC1	ALDH1A1 block inconclusive (no result: PNC inhibitor, HPGD inh)
CCCCCCCNC(=O)C1CC(=O)N(C)C(=Nc2ccc(OC)cc2)S1 (centres undefined)	none
O=C1CC(N2CCOCC2)C(=O)N1c1ccc(Cl)cc1 (centres undefined)	none (no result: ALDH1A1 block, PNC inhibitor, HPGD inh)
O=C(Nc1ccccc1)Nc1nnc(CSCc2ccccc2Cl)s1	PNC inhibitor -88
CCOC(=O)/C(C#N)=C1/C(=O)N(Cc2ccccc2)c2ccccc21	ALDH1A1 block 0.11µM (no result: PNC inhibitor, HPGD inh)
COCCCNC(=O)c1cccc(OC)c1OC	PNC inhibitor inconclusive, HPGD inh 7.1µM
O=C(/C=C/c1cnc2ccccc2n1)NC12CC3CC(CC(C3)C1)C2	ALDH1A1 block inconclusive
O=C(COc1ccccc1-c1ccccc1)N/N=C/c1cccc2ccccc12	ALDH1A1 block inconclusive, PNC inhibitor inconclusive, HPGD inh inconclusive
COc1ccc(C2c3sc(=O)[nH]c3SC3C(=O)N(c4ccccc4)C(=O)C32)cc1 (centres undefined)	ALDH1A1 block 22µM, PNC inhibitor inconclusive
CC[C@]12CCCN3CCc4c(n(c5ccccc45)C(=O)C1)[C@H]32	none (no result: PNC inhibitor)
CC(C)[C@@H]1[C@H]2CC[C@H](C2)[C@H]1N	none (no result: PNC inhibitor)
COC(=O)CCCC(=O)O	none (no result: PNC inhibitor, JMJD2E inh)
Clc1ccc(Cn2nnc(-c3ccccc3)n2)cc1	PNC inhibitor -100.0
COc1ccc(Cc2noc(CN3CCN(Cc4csc(C)n4)CC3)n2)cc1OC	none (no result: PNC inhibitor, HPGD inh)
O=C(c1ccncc1)c1ccc(NS(=O)(=O)c2ccc(Br)s2)cc1	HPGD inh 28.2µM
O=S(=O)(c1cccs1)N1CCN(c2ccc(O)cc2)CC1	none (no result: ALDH1A1 block, PNC inhibitor, HPGD inh)
COc1cccc(CNn2cnnc2)c1O	ALDH1A1 block 12.6µM (no result: PNC inhibitor, HPGD inh)
CC(Sc1nc(-c2ccccc2)cc(C(F)(F)F)n1)C(=O)Nc1sc2c(c1C(N)=O)CCC2 (centres undefined)	ALDH1A1 block inconclusive, HPGD inh 31.6µM
COC(=O)c1ccc(N2NC(=O)/C(=C/c3ccc(-c4ccc(Cl)c(C(=O)O)c4)o3)C2=O)cc1	ALDH1A1 block 8.9µM (no result: PNC inhibitor, HPGD inh)
COc1ccc(Nc2nnc(-c3ccc(O)cc3)c3ccccc23)cc1C(N)=O	none (no result: PNC inhibitor, HPGD inh)
O=C(NCCN1CCOCC1)c1ccc2c(c1)N(Cc1cccc(F)c1)C(=O)c1ccccc1S2	ALDH1A1 block 28µM (no result: PNC inhibitor, HPGD inh)
CC(C)=CCC/C(C)=C/CC/C(C)=C/CO	none (no result: PNC inhibitor)
CC(C)C[C@H](NC(=O)NC1CCCc2ccccc21)C(=O)O (some centres undefined)	none (no result: PNC inhibitor, HPGD inh)
Cc1cc(-c2ccccc2)nc(N/N=C/c2ccco2)n1	PNC inhibitor inconclusive
CC(=O)N1CCC[C@@]2(CCN(Cc3cc(C(F)(F)F)cc(C(F)(F)F)c3)C2)C1	none (no result: PNC inhibitor, JMJD2E inh)
Cc1cc(Br)c(OCC(=O)NN)c2c1CCC2	ALDH1A1 block 2µM (no result: PNC inhibitor, HPGD inh)
COc1ccc(OC)c(NC(=O)CC2SC(=NCc3ccccc3)NC2=O)c1 (centres undefined)	ALDH1A1 block 40µM (no result: PNC inhibitor, HPGD inh)
COc1ccccc1NC(=O)c1cc2ccc(O)cc2o/c1=N\O	JMJD2E inh inconclusive

From PubChem
